Hits are enriched below; roughly 22% of the tested compounds scored in any of these assays.
CYP2C9 activ: increases human cytochrome P450 2C9 activity; recombinant CYP2C9, luciferin-H conversion, luminescence; hits give high values; factor 1 = untreated enzyme, 0 = blocked; activation factor at 5 µM; 96,000 tested, 1.4% active;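 active = activation factor of 2 or more for CYP2C9 at a 5 µM dose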;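 note: 0 = sulfaphenazole-blocked wells and 1 = vehicle-only wells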
CYP2C19 inh: blocks human cytochrome P450 2C19 | P33261 | CYP2C19 Supersomes, luciferin-H EGE luminescence, 30 min | inhibition, % at 5 µM | 96,000 tested, 21% active | AID 778;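 active = CYP2C19 inhibition above a set limit at 5 µM in the primary screen, cut at about 50% in these data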;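 note: plate controls were negative control wells for no effect and 2.5 mM tranylcypromine positive control for full effect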
Target sequence (P33261 whole entry, looked up): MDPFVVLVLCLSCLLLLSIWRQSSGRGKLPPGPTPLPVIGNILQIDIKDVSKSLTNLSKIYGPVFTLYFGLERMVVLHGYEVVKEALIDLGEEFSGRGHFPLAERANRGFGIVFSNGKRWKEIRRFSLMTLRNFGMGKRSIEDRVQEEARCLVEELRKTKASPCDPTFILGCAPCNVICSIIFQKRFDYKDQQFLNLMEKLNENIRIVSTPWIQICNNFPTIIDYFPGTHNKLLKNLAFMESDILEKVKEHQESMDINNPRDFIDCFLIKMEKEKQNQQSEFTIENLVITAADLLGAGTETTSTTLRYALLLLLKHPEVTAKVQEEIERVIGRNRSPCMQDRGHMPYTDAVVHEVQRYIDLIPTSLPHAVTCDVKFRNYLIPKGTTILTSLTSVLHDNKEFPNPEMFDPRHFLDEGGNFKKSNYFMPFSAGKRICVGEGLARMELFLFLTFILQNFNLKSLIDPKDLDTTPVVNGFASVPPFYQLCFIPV
CYP2C19 act: activators of human cytochrome P450 2C19 | P33261 | recombinant CYP2C19, luciferin-H EGE luminescence; hits give high values; 0 = fully inhibited enzyme, 1 = untreated enzyme | activation factor at 5 µM | 96,000 tested, under 10 active | AID 1025;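 active = activation factor of at least 2 at 5 µM in the primary screen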;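 note: 0 = wells with 2.5 mM tranylcypromine and 1 = vehicle-only wells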
Measles CPE: protection of cells from measles virus. Measles virus-infected cells, CPE protection, absorbance. protection (pct of control), % at 4 µM. 140,000 tested, 1.5% active; in the data active = protection mostly above about 24%, no sharp cut-off; inactive = mostly below about 26%
CYP2C9 inh: blocks human cytochrome P450 2C9; CYP2C9 Supersomes, luciferin-H conversion, luminescence; inhibition, % at 5 µM; 96,000 tested, 20% active; AID 777;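 active = blocking of liver enzyme CYP2C9 beyond about 50% at 5 µM, limit read from the data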
The depositor's hits bear a star; / = not tested or not shown.

SMILES	CYP2C9 activ	CYP2C19 inh	CYP2C19 act	Measles CPE	CYP2C9 inh
Cc1ccc(NC(=O)COS(=O)c2ccc(C)cc2)cc1 (configuration not stated)	0.6	31.6	0.7	6.3	43.5
CSCc1cc(N(C)C)nc(SCc2ccc(Cl)c(Cl)c2)n1	0.3	71.6*	0.3	3.6	71.3*
COc1ccc2[nH]c(=O)c(CN(Cc3ccco3)C(c3nnnn3Cc3ccccc3)C(C)C)cc2c1 (configuration not stated)	0.3	43.6	0.6	27.2	70.4*
CCCn1nnnc1SCC(=O)NCc1ccc(OC)cc1	1.1	20.2	0.8	22.2	-14.1
Cn1c(=O)c(NCCO)c2c3c(cccc31)C(=O)c1ccccc1-2	0.5	20.2	0.8	7.2	45.3
Cc1ccc(NC(=O)CN(C)CC(=O)Nc2c(C)cccc2C)c(Br)c1	0.7	4.6	1	5.2	30.1
O=C(CSCc1ccc([N+](=O)[O-])cc1)Nc1ccc(S(=O)(=O)N2CCCCCC2)cc1	/	/	/	4.6	/
CCOc1ccc(Br)cc1S(=O)(=O)Nc1cccc(S(=O)(=O)N(C)c2ccccc2)c1	/	/	/	6.4	/
CCCCNC(=O)c1onc(CSc2cccc(OCC)c2)c1C(=O)O	0.1	28.5	0.7	6.4	91.9*
CCC(C)/C(C)=N/NC(=O)c1ccc(CSc2nc3ccccc3s2)cc1 (configuration not stated)	/	/	/	10.3	/
CCOC1OC(=O)C(Cl)=C1Nc1ccc(C)cc1C (configuration not stated)	/	/	/	9.6	/
COC(=O)c1c(-c2ccc(C)cc2)csc1NC(=O)C1CC=CCC1C(=O)O (configuration not stated)	/	/	/	47.2*	/
CCOC(=O)c1oc2ccc(S(=O)(=O)n3nc(-c4ccc(OC)cc4)cc3N)cc2c1C	0	1.9	1	1.0	100.0*
COc1ccccc1NC(=O)C1CCCN(S(=O)(=O)c2cccc3nsnc23)C1 (configuration not stated)	0.3	71.6*	0.3	4.2	71.1*
CCC(C)NC(=O)C(Cc1ccccc1)NS(=O)(=O)c1cccc2nsnc12 (configuration not stated)	0.9	8.7	0.9	4.7	14.8
Cc1cc(C)nc(NCC(O)COc2ccccc2C)n1 (configuration not stated)	0.9	86.8*	0.1	23.2	8.7
CCN(CC)C1=CC2=CC(=C(C#N)C#N)CCC2CC1 (configuration not stated)	/	/	/	38.9*	/
O=C(NCCN1CCOCC1)c1cc2sccc2n1Cc1ccc(F)cc1	0.7	31.4	0.7	1.7	27.0
COC(=O)c1cc(NC(=O)C2CC=CCC2C(=O)O)cc(C(=O)OC)c1 (configuration not stated)	0.6	-4.7	1	8.7	38.4
CCN(CC(O)Cn1c2ccccc2c2ccccc21)S(=O)(=O)c1ccc(F)cc1 (configuration not stated)	0	99.7*	0	3.2	97.4*
Cc1ccc(NC(=O)Cn2cccc2C2=NC(c3ccccc3)CO2)cc1C (configuration not stated)	/	/	/	2.7	/
CCC(NS(=O)(=O)c1ccc(C)cc1)C(=O)Nc1ccc(NC(C)=O)cc1 (configuration not stated)	0.5	69.8*	0.3	3.1	46.4
CNC(=O)C1CC(=O)N(c2ccc(C)cc2)C1 (configuration not stated)	1	30.2	0.7	5.1	1.5
COc1ccccc1C1(CC(=O)O)CCOC(C)(C)C1 (configuration not stated)	1.1	9.2	0.9	32.9*	-8.8
CCOC(=O)c1ccccc1OCc1cc(/C=N/n2cnnc2)ccc1OC	0.3	60.9*	0.4	1.4	71.4*
SMILES	CYP2C9 activ	CYP2C19 inh	CYP2C19 act	Measles CPE	CYP2C9 inh
CC(C)NC(=O)c1ccccc1NC(=O)CN(c1ccc2c(c1)OCO2)S(C)(=O)=O	0.2	45.2	0.5	0.9	82.3*
CCOC(=O)C1CCN(C(=O)c2ccccc2Oc2ccccc2)CC1	0.1	84.7*	0.2	3.7	91.7*
CC1CCCN(C(=O)C2CCN(CC(C)c3ccccc3)CC2)C1 (configuration not stated)	/	/	/	6.3	/
O=C(O)C(Oc1ccc2c3c(c(=O)oc2c1)CCC3)c1ccccc1 (configuration not stated)	1.1	-15.6	1.2	11.0	-11.2
CCOC(=O)CSC1=Nc2ccccc2C2=NC(CC(=O)NCc3cccs3)C(=O)N12 (configuration not stated)	0.4	8.0	0.9	8.0	64.9*
Cc1ccc(C2NNC(=O)C2NC(=O)c2ccccc2)cc1 (configuration not stated)	0.8	60.4*	0.4	22.1	23.1
COc1ccc(/C=C2/CCc3ccccc3C2=O)cc1OC	/	/	/	7.0	/
N#CCCCSc1nnc(-c2ccccn2)o1	1	3.6	1	11.1	-0.3
O=C(c1cnsn1)N1CCN(c2ccccn2)CC1	1.7	27.4	0.7	5.9	-65.3
CCOC(=O)c1ccccc1NC(=O)Cn1cnc2c(oc3ccccc32)c1=O	0.6	15.4	0.8	7.5	42.7
COc1ccccc1N(C)S(=O)(=O)c1ccc(C(=O)NCC(C)C)cc1	0.2	52.3*	0.5	11.4	83.2*
NC(=O)c1nsnc1-c1ccccc1O	0.8	-3.7	1	4.6	15.5
O=C(C1CCN(c2nnnn2-c2ccccc2)CC1)N1CCN(c2ccccc2)CC1	0.8	17.1	0.8	5.5	23.9
CCc1ccc2[nH]c(=O)c(C(c3nnnn3CCOC)N3CCN(c4ccccc4F)CC3)cc2c1 (configuration not stated)	0.8	53.8*	0.5	15.5	17.3
O=C(Nc1ccc2c(c1)OCCO2)C1CCN(S(=O)(=O)c2ccc3c(c2)OCCO3)CC1	1.7	16.5	0.8	5.8	-73.1
CCc1ccccc1NC(=O)C1CC(c2ccc(F)cc2)=NO1 (configuration not stated)	1.4	82.7*	0.2	19.0	-40.3
CC(C)(C)c1ccc(-c2nc(-c3ccncc3)no2)cc1	/	/	/	13.6	/
Cc1cccc(-c2cc(C(=O)Nc3ccc4c(c3)OCCO4)c3ccccc3n2)c1	0.4	23.3	0.8	7.7	60.2*
COc1ccccc1[C@@H]1C(c2cccc(Cl)c2)=NN(c2ccc(Br)cc2)[C@H]1C(=O)N1CCOC1=O	/	/	/	5.6	/
Cc1occc1-c1nc(-c2ccccn2)no1	0.5	75.7*	0.2	2.2	47.5
Cc1ccc(S(=O)(=O)N2C(=O)CCC2C(=O)Nn2cnnc2)cc1 (configuration not stated)	1.2	-10.6	1.1	18.3	-23.0
CCOC(=O)c1c(NC(=O)CSc2nnc(-c3ccco3)o2)sc(C(C)=O)c1C	0.3	14.5	0.9	10.4	69.7*
O=C(Nc1ccc(-c2noc(-c3cccs3)n2)cc1)c1cccnc1	/	/	/	8.3	/
COC(=O)c1sc(=S)n(-c2cccc(Cl)c2)c1N	0.9	13.8	0.9	/	8.8
O=C(CCN1C(=O)c2ccccc2C1=O)N1CCCCCC1	1.2	3.9	1	27.5	-23.0
COc1ccc(-n2nnnc2Sc2ccc(S(=O)(=O)N3CCOCC3)cn2)cc1	0.7	11.7	0.9	/	27.6
COC(=O)COc1ccc(S(=O)(=O)N2CCN(c3ccccc3F)CC2)cc1C	0.7	42.7	0.6	27.0*	25.5
CCN(CC)S(=O)(=O)c1ccc(NCc2ccccc2)nc1	0.2	63.5*	0.4	12.6	76.6*
CC1(C)Cc2nc3sc4c(N(CCO)CCO)ncnc4c3cc2CO1	1	-12.3	1.1	7.8	-3.0

High-throughput results: PubChem, several laboratories
